Only some compounds are listed: those with a hit (about 19% of all), similar ones and a draw of the others.
HT1080NT lethal = kills 2HG-producing HT-1080-NT fibrosarcoma cells | Potency, µM (series often up to 46.1 µM), usual class: cytotoxic | HT-1080-NT fibrosarcoma viability, CellTiter-Glo ATP luminescence, 48 h | 360,000 tested, 1.6% active;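 also: NT is the 2HG producing partner of a matched IDH1 knockdown line; nearly all actives have a fitted effect of over 55% in size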
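Toxicity toward the 2HG-producing NT line was scored as %Activity, normalised to DMSO and no-cell wells, from CellTiter-Glo luminescence after 48 hours' treatment.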
TDP1 cell noCPT = qHTS for Inhibitors of human tyrosyl-DNA phosphodiesterase 1 (TDP1): qHTS in cells in absence of CPT. DT40 Tdp1-/- hTDP1 cells, no CPT, ATP luminescence, 48 h. Potency, µM (highest dose often 46.2 µM), actives largely listed as inhibitors. 420,000 tested, 15% active. AID 686978, 2013; also: nearly all actives have a fitted effect of over 55% in size
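A cellular qHTS used chicken DT40 cells lacking endogenous Tdp1 but carrying stably transfected human TDP1. Compounds were applied without camptothecin, and cell growth kinetics were judged by ATP-dependent luminescence after ≥48 hr.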
TDP1 cell CPT = growth inhibition of DT40 Tdp1-/-;hTDP1 cells with camptothecin (screen for TDP1 inhibitors) | chicken DT40 Tdp1-/-;hTDP1 cells + 20 nM CPT, ATP luminescence, 48 h | Potency, µM (highest dose often 46.2 µM), actives largely listed as inhibitors | 420,000 tested, 12% active; also: nearly all actives have a fitted effect of over 55% in size
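Cell growth measured by CellTiter-Glo luminescence after a minimum 48 h, 37 C compound exposure with 20 nM CPT in Tdp1-knockout DT40 cells stably expressing hTDP1, seeded 400/well; qHTS titration format.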
IL-1B inflam inh = inflammasome signaling inhibition, IL-1 beta readout. AID 743279. 360,000 tested, 4.7% active. activity change, % at 57.5 µM. THP-1 LPS/ATP IL-1B secretion, AlphaLISA, 16 h; stronger effect = lower value; in the data active = activity change below about -50%; inconclusive = mostly about -30% to -49%
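Secreted IL-1B measured by AlphaLISA bead assay after 16 h compound exposure of THP-1 cells; compounds (final up to 57.5 uM) added 1 h before LPS (250 ng/mL) and ATP (1.25 mM) stimulation; lower signal means less secretion.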
HT1080 IDH1KD tx = HT-1080 IDH1 knockdown cell toxicity (counter line); Potency, µM (highest dose often 46.1 µM), most hits filed as cytotoxic; HT-1080 IDH1 knockdown viability, ATP luminescence, 48 h; 360,000 tested, 2% active
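In this qHTS, HT-1080 cells depleted of IDH1 are exposed for 48 h at 37 °C to compound titrations. Toxicity is scored from CellTiter-Glo luminescence, with DMSO as full viability and medium alone as none.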
Large screens that a line does not name were inactive. Unless noted, calls follow the shape of the dose curve; as a rule, active = well fitted curve in the direction sought with a large enough effect; inconclusive = small, poorly fitted or top-dose-only effect, or another doubt; inactive = no such curve, though single readings can be large; an effect the other way counts as inactive or inconclusive.

O=C(NCc1ccc2c(c1)OCO2)c1nc(Cn2cc([N+](=O)[O-])cn2)no1	none
COc1cc(Cl)ccc1OC1(C)CCN(Cc2ccccc2OC(F)F)C1 (configuration not stated)	TDP1 cell noCPT 21µM, TDP1 cell CPT 21µM
COc1ccc(N2CCN(C(=O)NC(=O)c3ccc(Cl)cc3)CC2)cc1	TDP1 cell CPT inconclusive
Cc1ccc2c(c1)N(C(=O)CCC(=O)N1CCN(c3cccc(C)c3C)CC1)CCO2	HT1080NT lethal inconclusive, TDP1 cell noCPT 18.4µM, TDP1 cell CPT 16.4µM
CCCCNC(=O)CCn1c(=O)c2ccccc2n(Cc2ccccc2C#N)c1=O	none (no result: HT1080NT lethal, IL-1B inflam inh, HT1080 IDH1KD tx)
CC(C)C[C@@H](CN1CCC[C@H]1CN1C(=O)C(=O)NC[C@@H]1Cc1ccc(O)cc1)N1C[C@H](Cc2ccccc2)N(CC2CCCCCC2)C(=O)C1=O	HT1080NT lethal inconclusive, TDP1 cell noCPT inconclusive, TDP1 cell CPT inconclusive, IL-1B inflam inh -91, HT1080 IDH1KD tx inconclusive
O=C(Nc1cc(S(=O)(=O)N2CCOCC2)ccc1N1CCOCC1)c1ccccc1Cl	none
CC[N+]1(C)CCC(O)(/C=C/c2ccccc2)C(C(=O)/C=C/c2ccccc2)C1 (configuration not stated)	TDP1 cell noCPT 0.13µM, TDP1 cell CPT 0.033µM, IL-1B inflam inh -102, HT1080 IDH1KD tx 7.3µM
CCc1ccc(CNc2ccc(N3CCN(C(C)=O)CC3)cc2)cc1	TDP1 cell noCPT 18µM, HT1080 IDH1KD tx inconclusive
O=C(COc1ccc(Br)cc1CO)Nc1ccc(S(=O)(=O)N2CCCC2)cc1	TDP1 cell noCPT inconclusive, TDP1 cell CPT inconclusive, IL-1B inflam inh -57
CC(C)(C)c1ccc(/C=N/Nc2nncn2N)cc1	HT1080 IDH1KD tx inconclusive
CC1CCCN(C(=O)CCNS(=O)(=O)c2ccc3c(c2)oc(=O)n3C)C1 (configuration not stated)	none
CCOC(=O)C1=C(C)N(c2ccc(OCC)cc2)C(=O)/C1=C\c1ccco1	TDP1 cell noCPT inconclusive, TDP1 cell CPT inconclusive, HT1080 IDH1KD tx inconclusive
Cc1ccc(C2=NN=C(NC(=O)CSc3nnc4c5ccccc5n(C)c4n3)SC2)cc1	HT1080NT lethal inconclusive, TDP1 cell noCPT 9.2µM, TDP1 cell CPT 10.3µM, HT1080 IDH1KD tx 29.1µM
CCN(Cc1cccs1)C(=O)CN1CCN(S(=O)(=O)c2ccc3c(c2)OCCCO3)CC1	TDP1 cell noCPT inconclusive, TDP1 cell CPT inconclusive
CC[N+]1(CC(=O)c2ccc(I)cc2)CCCCC1	TDP1 cell CPT inconclusive (no result: HT1080NT lethal, IL-1B inflam inh, HT1080 IDH1KD tx)
COc1ccc(-n2nc(C(=O)NCCc3cccc(C)c3)c3c4ccccc4n(C)c3c2=O)cc1Cl	none (no result: HT1080NT lethal, IL-1B inflam inh, HT1080 IDH1KD tx)
CCn1c(C)nnc1SCC(=O)NC1CCCC1	none
Cc1cccc(C)c1NC(=O)C(=O)NCC1CCCN1S(=O)(=O)c1cccs1 (configuration not stated)	TDP1 cell noCPT 11.6µM, TDP1 cell CPT inconclusive
COc1cccc(C(=O)NCCCNc2nc3cc(C)cc(C)c3cc2C#N)c1	TDP1 cell noCPT 26µM, TDP1 cell CPT inconclusive
O=C(OCCCN=C1NS(=O)(=O)c2ccccc21)c1ccccc1F	none
O=C(Nc1ccnn1C1CCN(C2CCCC2)CC1)c1ccccc1	none
C=CCC(NCc1ccccc1)c1ccco1 (configuration not stated)	none
Cc1ccccc1OCc1nc2ccccc2c(=O)n1/N=C/c1cn[nH]c1-c1ccccc1	HT1080NT lethal inconclusive, TDP1 cell noCPT 21µM, TDP1 cell CPT inconclusive, IL-1B inflam inh -53, HT1080 IDH1KD tx inconclusive
CN(C)CCN1C(=O)C(=O)/C(=C(/O)c2ccc(OCc3ccccc3)cc2)C1c1ccncc1 (configuration not stated)	none
CCCCC/C(C=O)=C\c1ccccc1	none (no result: HT1080NT lethal, IL-1B inflam inh, HT1080 IDH1KD tx)
CSc1nc(Cl)cc(N(CCO)CCO)n1	none
O=C(C1CCN(S(=O)(=O)c2cc(Cl)ccc2Cl)CC1)N1CCOCC1	IL-1B inflam inh -57
CCCCn1nc2cc(C(=O)NCc3ccccc3OC)ccc2c1OCC	none
COc1ccc(/C=N/Nc2nc(-c3cccnc3)nc3ccccc23)cc1OC	TDP1 cell noCPT 3.7µM, TDP1 cell CPT 16µM, IL-1B inflam inh -52
CCOc1ccc(CCNC(=O)COC(=O)c2[nH]c(C)c(C(C)=O)c2C)cc1OCC	TDP1 cell noCPT 20.6µM, TDP1 cell CPT inconclusive, HT1080 IDH1KD tx inconclusive
COC(=O)c1sccc1S(=O)(=O)Nc1ccc(C(O)(C(F)(F)F)C(F)(F)F)cc1	HT1080NT lethal inconclusive, TDP1 cell noCPT 21µM, TDP1 cell CPT 18µM, HT1080 IDH1KD tx inconclusive
COC(=O)[C@@]1(Cc2ccc(F)cc2)[C@H]2c3cc(C(=O)N4CCCC4)n(CCCNc4ncc(C(F)(F)F)cc4Cl)c3C[C@H]2CN1C(=O)c1ccccc1	TDP1 cell noCPT 16µM, TDP1 cell CPT inconclusive
